Screens as filed in PubChem.
NTMT1 inhibitor: inhibitors of human N-terminal methyltransferase NTMT1; Q9BV86; NTMT1 MTase-Glo SAH luminescence, purified enzyme; Potency, µM (series often up to 114 µM), for the others: top-dose activity change, negative = inhibition, hits mostly inhibitors; actives 2.5% (n = 59,000); AID 1645870;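 also: potency is read from the fitted curve at half-maximal effect; plate controls were DMSO vehicle for no effect and no enzyme for full effect; nearly all actives have a fitted effect of over 65% in size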
p53null 39C kill: selectivity test: cytotoxicity in p53 null cells, nonpermissive temperature; H1299 p53-null (neo) cells, 39C, ATPlite viability, 24 h; Potency, µM (doses to about 46.1 µM), without a hit: top-dose activity, negative = cell killing, actives largely listed as cytotoxic; actives 0.97% (n = 55,000); AID 904;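 also: potency is read from the fitted curve at half-maximal effect; 0% = DMSO only and -100% = full killing by 100 µM tamoxifen; nearly all actives have a fitted effect of over 50% in size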
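H1299 lung cancer cells, p53-null (H1299-neo) or expressing p53 A138V (H1299-p53A138V), were plated overnight at 37C, then exposed to compounds at up to 46 uM for 24 hr at 39C. Viability was read by ATP-based luminescence.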
p53null 32C tox: selectivity test: cytotoxicity in p53 null cells, permissive temperature; H1299-neo p53 null cells, ATP luminescence, 24 h, 32C; Potency, µM (top dose mostly 46.1 µM), for inactives: at the highest dose activity change, negative = cytotoxicity, hits mostly cytotoxic; actives 0.62% (n = 55,000); AID 903;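 also: potency is read from the fitted curve at half-maximal effect; 0% = DMSO only and -100% = full killing by 100 µM tamoxifen; nearly all actives have a fitted effect of over 55% in size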
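AC50 values derive from Hill modelling of qHTS concentration-response data (up to 46 uM) in H1299-neo cells. Cells were treated 24 h at 32C following overnight attachment at 37C; viability was read as cellular ATP.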
DRV1 agonist: GPR32 (DRV1) agonism, beta-arrestin recruitment; activation, % at 76.9 µM; O75388; CHO-K1 GPR32 beta-arrestin PathHunter luminescence, 90 min; zero percent set by DMSO-only wells; AID 1346428; actives 2.5% (n = 48,000);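 active = activation of at least 60% and not above a set upper limit, about 1 call in 100 departs from these limits; inconclusive = activation of 40% to 60%, or above that upper limit; inactive = activation under 40%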; also: 0% is about no effect
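PathHunter enzyme-fragment complementation, CHO-K1 GPR32 stable line; 2,500 cells/well, overnight attach; cpd 90 min 37 °C 5% CO2; detection reagent 1 h RT; chemiluminescence. DMSO = EC0.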
FH mod: Identification of activators of human fumarate hydratase by quantitative high-throughput screening. Potency, µM (titrated, usually from 79.9 µM), for inactives: top-dose activity change, negative = inhibition, most hits filed as inhibitors. AID 1347055, 2019. FH coupled MDH/diaphorase resazurin fluorescence, 15 min. actives 0.22% (n = 54,000); also: potency is read from the fitted curve at half-maximal effect; % is scaled to controls: 0 for no effect and ±100 for the full control effect; the screen sought activators but most active calls are inhibition curves; nearly all actives have a fitted effect of over 45% in size
GALC G270D act: enhancers of human galactocerebrosidase G270D mutant activity in cells; P54803; Potency, µM (doses to about 57.5 µM), most hits filed as activators; 145M-Twi-hGALC-G270D cells (Twitcher mouse brain line with human GALC G270D), HMU-beta-Gal fluorescence, 48 h; actives 0.1% (n = 45,000); AID 1159614; also: potency is read from the fitted curve at half-maximal effect; 0% is about no effect; nearly all actives have a fitted effect of over 65% in size
Target sequence (P54803 whole entry G286D): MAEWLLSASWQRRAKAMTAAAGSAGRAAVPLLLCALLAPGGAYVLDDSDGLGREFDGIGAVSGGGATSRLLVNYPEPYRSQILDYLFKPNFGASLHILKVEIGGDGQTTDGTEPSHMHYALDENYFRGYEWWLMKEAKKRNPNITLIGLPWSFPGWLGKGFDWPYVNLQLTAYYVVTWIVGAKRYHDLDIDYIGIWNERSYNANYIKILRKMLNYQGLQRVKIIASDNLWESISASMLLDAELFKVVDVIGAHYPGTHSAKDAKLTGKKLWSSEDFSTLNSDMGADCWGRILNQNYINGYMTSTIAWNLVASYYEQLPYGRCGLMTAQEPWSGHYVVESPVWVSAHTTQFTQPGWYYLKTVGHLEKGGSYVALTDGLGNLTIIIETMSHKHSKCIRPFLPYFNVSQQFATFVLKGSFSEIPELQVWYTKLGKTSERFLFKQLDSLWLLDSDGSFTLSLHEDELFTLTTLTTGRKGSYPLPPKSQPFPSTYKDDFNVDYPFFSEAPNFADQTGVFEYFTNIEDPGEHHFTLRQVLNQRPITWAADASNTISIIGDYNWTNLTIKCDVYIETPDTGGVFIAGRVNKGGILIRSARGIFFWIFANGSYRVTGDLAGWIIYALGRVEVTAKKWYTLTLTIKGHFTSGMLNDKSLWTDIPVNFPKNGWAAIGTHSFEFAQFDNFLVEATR
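Brain-derived Twitcher mouse 145M-Twi cells stably expressing human GALC-G270D or wild-type GALC, treated live, then residual GALC activity read by fluorescence of HMU-b-Gal substrate (0.1 mM final) in citrate-phosphate buffer pH 5.2 with sodium taurocholate. Signal increase indicates enhancement.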
* = called active by the depositor; i = inactive; ? = inconclusive; . = no result given; ! = repeats disagree; [ ] = dose if it differs, or a comment. Sampled rows, rich in hits. Any-hit rate of the full collection: about 3.9%. Unless noted, calls follow the shape of the dose curve; as a rule, active = well fitted curve in the direction sought with a large enough effect; inconclusive = small, poorly fitted or top-dose-only effect, or another doubt; inactive = no such curve, though single readings can be large; an effect the other way counts as inactive or inconclusive.

SMILES	NTMT1 inhibitor	p53null 39C kill	p53null 32C tox	DRV1 agonist	FH mod	GALC G270D act
COc1ccc(OCC(=O)Nc2ccc(-c3nc4cc(Cl)ccc4o3)cc2)cc1	-9%	-8%	3%	3	4%	i
CC(Oc1ccc(F)cc1)C(=O)N1CCC(c2nc3ccccc3s2)CC1 (stereo not drawn)	17%	2%	-14%	67*	-7%	i
Cc1cc(C)c(S(=O)(=O)NCCc2sc(-c3cccnc3)nc2C)c(C)c1	-4%	20%	-2%	69*	0%	i
CC12CCC3C(C)(C)C(O)CCC3(C)C1Cc1c(oc(C(=O)O)cc1=O)O2 (stereo not drawn)	1%[29.8 µM]	.	.	.	-2%[53.3 µM]	.
COc1ccc(Cl)cc1NC(=O)Cn1c(=O)oc2cc(S(=O)(=O)N3CCCCCC3)ccc21	-5%	0%	7%	7	-6%	i
Cc1cccc(NC(=O)Cn2c(/C=C/c3ccccc3)nc3ccccc32)c1	.	0%[1.84 µM]	.	.	.	.
Cc1ccc(S(=O)(=O)Cc2nc(-c3ccc(C(=O)NCc4cccnc4)cc3)oc2C)cc1	-6%[57.5 µM]	.	.	.	1%	.
Cc1cc(NS(=O)(=O)c2ccc(NC(=O)Cc3ccc(Cl)c(C(F)(F)F)c3)cc2)no1	25%	.	.	.	.	.
CCCN1CCCc2cc(CN(CCCN3CCOCC3)C(=O)Nc3ccc(CC)cc3)ccc21	-26%	23%	-2%	61*	-11%	i
CCCc1c(C(C)C)nc(C(C)C)c([C@@H](C)O)c1-c1ccc(F)cc1O	4%[57.5 µM]	.	.	.	?	.
CC(C)(C)C1CCc2oc3ccc(NS(=O)(=O)c4ccc(C(=O)O)cc4)cc3c2C1 (stereo not drawn)	50µM*	?	6%	47	?	i
COc1ccc2nc(S(=O)Cc3ncc(C)c(OC)c3C)[nH]c2c1 (stereo not drawn)	32µM*!	.	.	-11	5%[53.3 µM]	i
CCOC(=O)c1ccc(NC(=O)CN2c3ccccc3S(=O)(=O)c3ccccc32)cc1	?	70%	8%	-9	?	i
Oc1ccc(Cl)cc1Cc1cc(Cl)ccc1O	?	.	.	69*	?	i
COc1ccccc1CNc1ccc(S(=O)(=O)Nc2nccs2)cc1	1%	.	.	.	.	.
CCCS(=O)c1ccc2nc(NC(=O)OC)[nH]c2c1 (stereo not drawn)	50µM*!	.	.	-23	6%	i
O=C1CC2(CCCC2)CC(=O)N1	16%[57.5 µM]	.	.	65*	-3%[53.3 µM]	i
CC1=C(C(=O)Nc2ccon2)C2(CCCC2)N=C(Nc2nc3ccccc3o2)N1	11%	.	.	.	.	.
O=C(COc1ccc(Cl)cc1)Nc1sc2c(c1C(=O)Nc1cccc(Cl)c1)CCCC2	25µM*	4%	-3%	-1	3%	i
Cc1ccc(Sc2c(C)nn(C(=O)c3ccc(Br)cc3)c2C)cc1	-9%	6%	32%	40	-3%	i
Oc1ccc(O)cc1	35µM*	.	.	2	3.5µM*	i
COc1ccccc1NC(=O)CSc1ncc(CO)n1Cc1ccc(F)cc1	?	?	-5%	65*	3%	i
CCNC(=O)C1CCN(c2nnc(C)c3c(C)n(-c4ccc(OC)cc4)nc23)CC1	4%	10%	2%	-4	-11%	i
Oc1ccc(CNc2cc(C(F)(F)F)ccn2)c2cccnc12	-5%[57.5 µM]	.	.	.	.	.
Cc1cc(Cl)ccc1NC(=O)Cn1nc(C)c2c(C)n(-c3ccccc3)nc2c1=O	50µM*	31%	20%	-18	-7%	i
SMILES	NTMT1 inhibitor	p53null 39C kill	p53null 32C tox	DRV1 agonist	FH mod	GALC G270D act
Cc1ccccc1NC(=O)c1c(NC(=O)c2ccncc2)sc2c1CCC(C(C)(C)C)C2 (stereo not drawn)	2%	14%	-10%	72*	?	i
Cc1cc(C)cc(NS(=O)(=O)c2ccc3[nH]cc(C(=O)NCc4ccco4)c(=O)c3c2)c1	11%	?	?	99*	-12%	i
COc1ccc(CCNC(=O)c2ccc3[nH]c(C)c(C)c3c2)cc1OC	-30%	22%	7%	113*	?	i
CCCc1oc2ccc(NS(=O)(=O)c3ccc(OC)cc3)cc2c1C(=O)OCC	?	?	5%	-17	?	i
OCC(CO)(CO)NCC(O)Cn1c2ccc(Cl)cc2c2cc(Cl)ccc21 (stereo not drawn)	22µM*	.	.	.	-14%	.
CCNC(=O)Nc1ccc(-c2nc3c(c(N4CCOCC4C)n2)CCN(C2COC2)C3)cc1 (stereo not drawn)	7%[57.5 µM]	.	.	.	-4%	.
COCCn1ccc2c(OCC(=O)Nc3cccc(OC)c3)cccc2c1=O	-1%	-13%	0%	73*	-7%	i
CC(C)(C)c1ccc(O)c(O)c1	4.5µM*	.	.	?	40µM*	i
Cc1ccc(CSc2nc3cccnc3n2Cc2ccc(C(=O)NCc3cccs3)cc2)cc1	?	16µM*	?	1	-11%	i
CC(=O)c1ccc(NC(=O)CN2C(=O)c3cccnc3Sc3ccccc32)cc1	4%	8%	-11%	4	-31%	i
COc1ccc2c(c1)CCc1c(C(=O)Nc3ccccc3C(F)(F)F)noc1-2	.	-18%	-11%	4	.	.
Cc1ccc(-n2ncc3c(NCc4ccccc4)ncnc32)cc1Cl	5%	0%	-7%	62*	-2%	i
Cc1cc(C)c(S(=O)(=O)Nc2ccc3oc(C)c(C(=O)OC(C)C)c3c2)cc1C	12%	?	68%	27	?	i
Cc1noc(/C=C/c2ccccc2F)c1S(=O)(=O)N1CCC(C(=O)NCc2ccco2)CC1	-23%	-19%	1%	-22	-1%	i
O=c1c(-c2ccc(O)cc2)coc2cc(OC3O[C@H](CO)[C@H](O)[C@H](O)[C@H]3O)cc(O)c12 (stereo partly drawn)	24µM*	.	.	.	?	.
C=CC(C)(O)CC/C=C(\C)C(=O)OC1CC2(C(=O)O)CCC3(C)C(=CCC4C5(C)CCC(OC6OC(COC7OCC(O)C(O)C7O)C(O)C(OC7OCC(O)C(O)C7O)C6OC6OC(CO)C(O)C(O)C6OC6OCC(O)C(O)C6O)C(C)(C)C5CCC43C)C2CC1(C)C (stereo not drawn)	6%[6.45 µM]	.	.	.	-3%[13.5 µM]	.
CC(C)(O)C1CC(=O)C2(C)C(CCC3(C)C(c4ccoc4)OC(=O)C4OC432)C12CCC(=O)OC2 (stereo not drawn)	12%[29.8 µM]	.	.	.	5%[53.3 µM]	.
CC1CCN(CCNC(=O)c2ccc(Cn3c(SCc4ccccc4)nc4cccnc43)cc2)CC1	?	13µM*	?	-16	-1%	i
